Screening data from PubChem.
G9a block = inhibitors of human histone lysine methyltransferase G9a; G9a H3K9 monomethylation, AlphaScreen, 2 h; 350,000 compounds, 8.8% hits; Q96KQ7; Potency, µM (highest dose often 102 µM), for inactives: at the highest dose activity, negative = inhibition, actives largely listed as inhibitors; also: % is scaled to controls: 0 for no effect and ±100 for the full control effect; nearly all actives have a fitted effect of over 75% in size
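Compounds were preincubated with 20 nM G9a for 15 min, after which biotinylated H3K9 peptide (500 nM) and SAM (20 uM) started a 2 h room-temperature reaction. Monomethylated product was quantified by antibody-based AlphaScreen chemiluminescence.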
BAZ2B inh = inhibitors of human BAZ2B bromodomain. Q9UIF8. AlphaScreen BAZ2B-H3K14Ac peptide displacement. Potency, µM (doses to about 114 µM), for the others: top-dose activity change, negative = inhibition, usual class: inhibitors. 360,000 compounds, 4.4% hits. AID 504333; also: % is scaled to controls: 0 for no effect and ±100 for the full control effect; nearly all actives have a fitted effect of over 60% in size
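AlphaScreen displacement of biotin-H3(5-23)K14Ac peptide (50 nM final) from BAZ2B (50 nM final) in PBS pH 7.4, 0.01% Tween-20; complex preformed 30 min RT, then compounds (top 110 uM) 30 min RT, beads 20 min dark.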
Sfp inh = inhibitors of Bacillus subtilis Sfp phosphopantetheinyl transferase; Biochemical Sfp PPTase activity, qHTS; Potency, µM, for the others: largest response in the series, negative = inhibition, usual class: inhibitors; AID 1490; 310,000 compounds, 3.5% hits; Q9F4F7;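 also: the enzyme is Sfp with the accession as filed and its product quenches rhodamine fluorescence; 0% = enzyme reaction without inhibitor and -100% = no enzyme wells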
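Compounds were incubated with enzyme (final 15 nM) for 15 min at room temperature before substrate addition started the reaction. Fluorescence at 525 nm excitation, 598 nm emission was recorded immediately and after 30 minutes.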
HP1b chromo inh = HP1-beta chromodomain-methylated histone interaction inhibition. P83916. AlphaScreen HP1-beta / biotin-H3K9me3 peptide binding. Potency, µM (series often up to 114 µM), inactives show at the highest dose activity change, negative = inhibition, most hits filed as inhibitors. 390,000 compounds, 0.56% hits. AID 540317; also: nearly all actives have a fitted effect of over 70% in size
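Compound inhibition of the preformed complex between 50 nM HP1-beta and 50 nM biotinylated H3K9me3 peptide was read by AlphaScreen. Buffer was PBS pH 7.4 with 0.01% Tween-20. Incubations ran 30 min at room temperature, with 10 ug/mL donor/acceptor beads.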
JMJD2A Tudor inh = inhibitors of human JMJD2A Tudor domain; O75164; AlphaScreen JMJD2A-Tudor / H3K4me3 peptide binding; Potency, µM (titrated, usually from 114 µM), without a hit: top-dose activity change, negative = inhibition, most hits filed as inhibitors; 390,000 compounds, 4.4% hits; also: % is scaled to controls: 0 for no effect and ±100 for the full control effect; nearly all actives have a fitted effect of over 50% in size
The depositor's hits bear a star; ? = inconclusive; . = no result shown; [ ] = remark or other dose. The list is not random: actives were taken first. Their share in the collection is about 12%. Calls follow the shape of the dose curve; as a rule, active = well fitted curve in the direction sought with a large enough effect; inconclusive = small, poorly fitted or top-dose-only effect, or another doubt; inactive = no such curve, though single readings can be large; an effect the other way counts as inactive or inconclusive. Potency is read from the fitted curve at half-maximal effect.

SMILES | G9a block | BAZ2B inh | Sfp inh | HP1b chromo inh | JMJD2A Tudor inh
CCn1c(=O)cc(OCC(=O)N2CCN(c3ccc(C)cc3)C(C)C2)c2ccccc21 (stereo not drawn) | 6.31µM* | ? | . | -8.7% | -34.7%
Cc1ccc(N(CC(=O)Nc2ccc(Br)c(C)c2)S(=O)(=O)c2cccs2)cc1 | -1.9%[59 µM] | . | . | 40.4% | 1.0%
Cc1[nH]n(-c2ccc([N+](=O)[O-])cc2)c(=O)c1C=NCCc1c(C)[nH]c2ccccc12 | -9.5% | -2.6% | 79.4µM* | 24.3% | -23.0%
Cc1onc(-c2ccccc2Cl)c1C(=O)NC(=S)Nc1ccccc1C(N)=O | ? | -3.7% | 50.1µM* | -11.7% | -13.5%
CN(c1ccccc1)c1ccc(/C=C(/CCC(=O)O)c2nc3ccccc3s2)cc1[N+](=O)[O-] | . | . | . | ? | 22.4µM*
Cc1ccc(C)c(-c2ccc(C(=O)O)o2)c1 | ? | . | 112µM* | . | .
CSC1=C(C#N)C(c2ccncc2)C(C(=O)Nc2ccccc2)=C(C)N1 (stereo not drawn) | 25.1µM* | -13.6% | 15.5% | 47.3% | 0.0%
COc1cccc(N2C(=O)Nc3ccc(Br)cc3C2(O)C(=O)NCCCN(C)C)c1 (stereo not drawn) | 6.6%[12.7 µM] | -1.0% | 7.1% | 12.9% | -5.6%
CC(=O)Nc1cc2c(cc1Br)-c1ccccc1C2 | . | . | . | 21.2% | 5.5%
Cc1cccn2c(=O)c(C(=O)NC3CC(C)CC(C)(C)C3)c(O)nc12 (stereo not drawn) | 12.2%[2.33 µM] | 6.2% | . | 57.8% | 3.7%
CCN1C(=O)[C@H]2[C@H]3[C@H](O)[C@H](O)C/C(=N/O[C@@H](C)CN4CCCc5nc(C)c(C)cc54)[C@@H]3CC[C@@H]2C1=O | . | . | 4.0% | . | .
Nc1nc(SCC(=O)Nc2cccc(Oc3ccccc3)c2)n[nH]1 | 15.8µM* | -30.0% | -3.6% | 11.8% | -20.0%
O=C(CN1CCN(c2nc(-c3ccc(F)cc3)cs2)CC1)NCc1ccc2c(c1)OCO2 | 39.8µM* | ? | -28.8% | -22.0% | ?
Cc1nc(NC(=O)c2cccc(-c3cc4ccccc4oc3=O)c2)ccc1Br | 5.5%[59 µM] | 8.4% | -13.5% | 11.2% | -2.8%
O=C(O)C1CCC(CNCc2ccccc2Cl)CC1 (stereo not drawn) | -2.4% | 2.9% | 16.7% | 44.3% | -3.5%
O=C(COC(=O)CSc1ccc([N+](=O)[O-])cc1)NC1CCCCCCC1 | 44.7µM* | -7.8% | . | ? | ?
CCc1cc2c(nc1CC)CCN(CC/C(C)=N/O[C@@H](C)c1cc(-c3c(C)cc(C)cc3C)no1)C2 | 35.5µM* | ? | ? | . | .
CC/C(=N\NC(=O)Cc1ccc(Br)cc1)c1cccs1 | 56.2µM* | -15.4% | 11.1% | 56.8% | -12.5%
C=CCNc1nc(-c2sc(NC(C)=O)nc2C)cs1 | 17.8µM* | -32.8% | -21.0% | 2.3% | -30.1%
CCOc1ccc2c(c1)/C(=N/N1C(=O)c3ccccc3C1=O)C(=O)N2 | -5.3%[59 µM] | -5.6% | 17.7% | 4.4% | -11.4%
Brc1cccc(CNc2nc3ccccc3n2CCN2CCCCC2)c1 | ? | -29.8% | 0.7% | 16.5% | -32.6%
COc1cccc(CNC(=O)CSc2c3c(nc4ccc(Cl)cc24)CCCC3)c1OC | 8.5%[59 µM] | . | . | 24.9% | -7.3%
CSCC[C@H](N)C(=O)N[C@@H](CCCN=C(N)N)C(=O)N[C@@H](CC(C)C)C(=O)N[C@@H](Cc1ccccc1)C(=O)N[C@H](C(=O)O)C(C)C | . | . | -1.4% | . | .
O=S(=O)(c1ccc(F)cc1)N1CCN(C(=S)NC2CC2)CC1 | 25.8%[59 µM] | 12.0% | . | 55.8% | -15.2%
CC(=O)Nc1ccc(C=CC=Cc2cccc([N+](=O)[O-])c2)cc1 | . | . | . | ? | 79.4µM*
SMILES | G9a block | BAZ2B inh | Sfp inh | HP1b chromo inh | JMJD2A Tudor inh
COC(=O)c1ccc2nc(NC(=O)COC(=O)CSc3nc(C)cc(C)n3)sc2c1 | 12.6µM* | ? | -17.0% | 30.4% | -6.3%
Cc1cccc(NC(=O)CNC(=O)CCc2nc3sc4c(c3c(=O)[nH]2)CCCC4)c1C | 50.1µM* | 39.8µM* | . | ? | 39.8µM*
COc1ccc(CCN2CN(S(=O)(=O)c3ccccc3)c3nc4ccccc4nc32)cc1OC | 31.6µM* | -36.6% | -5.0% | 14.6% | -2.2%
Cc1ccc(NS(=O)(=O)c2cc3c(cc2F)NC(=O)CC3)cc1Cl | . | . | . | . | -24.1%
O=C(C1=C(O)C(=O)N(CCCN2CCOCC2)C1c1ccccn1)c1cc2ccccc2o1 (stereo not drawn) | 39.8µM* | ? | -3.2% | 29.1% | -25.4%
COc1cc2c(cc1OC)n(CC(=O)Nc1ccc(C)cc1C)c(=O)n1nc(-c3ccccc3)nc21 | 6.2%[59 µM] | -1.8% | . | 50.5% | -4.1%
CN1C(=O)/C(=C2\SC(=S)N(CCCCCC(=O)O)C2=O)c2ccccc21 | -27.4% | -20.6% | 17.8% | 39.8µM* | ?
S=c1[nH]nc2nnc3ccccc3n12 | 3.16µM* | ? | 56.2µM* | -4.5% | -18.9%
Cc1ccc(S(=O)(=O)N2CCN(c3nc(C(N)=O)nc4ccccc34)CC2)cc1 | . | . | . | 36.1% | -8.8%
COc1cc(CNCCO)cc(Cl)c1OCc1ccc(Cl)cc1Cl | -40.3%[59 µM] | ? | 20µM* | 20.0% | ?
CC(C(=O)Nc1ccccc1C(=O)N1CCOCC1)N(c1ccc(Cl)cc1)S(C)(=O)=O (stereo not drawn) | 4.3% | -13.9% | 7.2% | ? | 11.2µM*
Cc1ccc(NC2CCCN(C(=O)CCC3=NNC(=O)CC3)C2)cc1C (stereo not drawn) | . | -10.4% | 0.9% | 23.5% | -6.6%
CC(C)(S)[C@@H](N)C(=O)O | ? | 44.7µM* | 50.1µM* | -19.1% | 3.98µM*
COc1cc(-c2nc3ccc4ccccc4c3c3c2CCC3)cc(OC)c1OC | 28.0%[12.7 µM] | -4.1% | ? | 42.6% | -7.4%
Cc1cccc(C)c1NC(=O)CN(C)C(=O)CSC(=S)N1CCCC1 | -7.8% | 2.4% | . | 40.8% | -5.5%
COCCCN1C(=O)C(=O)/C(=C(/O)c2ccccc2)C1c1ccc2c(c1)OCO2 (stereo not drawn) | 56.2µM* | -35.1% | 22.5% | 20.4% | ?
O=C(O)c1cc(Br)ccc1NN=C1CCCCC1 | 2.82µM* | -35.6% | 22.2% | -8.4% | -26.7%
Cc1ccc(C(=O)N/N=C2\CC3CC=CC23)c(C)c1 (stereo not drawn) | 20.3% | -8.3% | 3.9% | 12.7% | -5.1%
O=c1c2ccccc2c(=O)n(-c2ccccc2)n1-c1ccccc1 | . | . | . | 24.4% | -8.9%
COC(=O)C1=C(C)NC(C)=C(C(=O)OCCSc2ccccc2)C1C (stereo not drawn) | 150.5%[59 µM] | . | -5.4% | . | .
COc1ccc(N=C2S/C(=C\c3ccc(Cl)c([N+](=O)[O-])c3)C(=O)N2CCN(C)C)cc1 | ? | 15.8µM* | 39.8µM* | 15.8µM* | 35.5µM*
